Source: PubChem BioAssay (National Center for Advancing Translational Sciences (NCATS))
A selection: hits, their analogues and other compounds. The true share with any hit is near 2.1%.
Mito fusion yeast: mitochondrial division inhibition or fusion activation | S. cerevisiae fusion-defective mutant growth rescue, CellTiterGlo 48 h | Potency, µM (series often up to 46.1 µM), without a hit: at the highest dose growth rescue (activation), hits mostly activators | 320,000 compounds, 0.23% hits | AID 485298; further: potency means the concentration at half of the fitted maximal effect; % of control where 0% means no effect; nearly all actives have a fitted effect of over 45% in size
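Yeast fusion mutant, YPEG (non-fermentable carbon), compound, 48 h at 37C non-permissive; CellTiterGlo added, 10 min RT, luminescence read. Rescued growth = division inhibition.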
p53 reactivation: mutant p53 re-activation in reporter cells. H1299 p53-A138V BP100-luciferase reporter, luminescence, 24 h. Potency, µM (top dose mostly 92.2 µM), without a hit: at the highest dose activity change, positive = activation, most hits filed as activators. 320,000 compounds, 0.063% hits. AID 504706; further: potency means the concentration at half of the fitted maximal effect; % of control where 0% means no effect; nearly all actives have a fitted effect of over 45% in size
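H1299 (p53-null), stable ts p53-A138V + BP100-Luc; 1000 cells/well, Opti-MEM/10% FBS; cpd 4 pt, 1:5; 24 h, 37 deg C, 5% CO2; detection reagent 10 min RT; luminescence.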
uPA surface inh: inhibitors of cell surface uPA generation | 330,000 compounds, 0.31% hits | AID 540303 | cell surface uPA generation assay, qHTS | Potency, µM (doses to about 38.3 µM), without a hit: top-dose activity change, negative = inhibition, actives largely listed as inhibitors; active means well fitted inhibition curve with a large enough effect; inconclusive means small, poorly fitted or top-dose-only effect; inactive means no such curve, though single readings can be large or run the other way; tested in mouse RAW 264.7 cells; further: potency means the concentration at half of the fitted maximal effect; on the % scale 0 is the no-effect control and ±100 the full control effect; nearly all actives have a fitted effect of over 55% in size
B2AR arrestin: beta2AR (human) beta-arrestin recruitment activity. beta-arrestin recruitment to beta2AR, cell-based reporter. Potency, µM (highest dose often 46.1 µM), inactives show at the highest dose activation, actives largely listed as activators. 330,000 compounds, 0.02% hits. AID 492947;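 further: potency means the concentration at half of the fitted maximal effect; 0% = DMSO controls and full agonism = EC100 isoproterenol or metaproterenol; nearly all actives have a fitted effect of over 65% in size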
Giardia killer: Giardia lamblia killing; activity change, % at 7.66 µM, hits read low; AID 540267; 340,000 compounds, 0.15% hits; Giardia lamblia trophozoite viability; in the data active means activity change below about -80%; inconclusive means between about -30% and that limit;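 further: parasites exposed to compound for two days anaerobically before the ATP read; on the % scale 0 is the no-effect control and ±100 the full control effect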
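Giardia trophozoites, 100 cells per well, were exposed to compounds for 48 hrs at 37 deg C under anaerobic conditions; viability was then read as ATP content by bioluminescence after 15-30 min at room temperature.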
ClpP mod: qHTS Assay for Activators of ClpP; ATP-dependent Clp protease proteolytic subunit (Bacillus subtilis (strain 168)), P80244; purified B. subtilis ClpP, FRET peptide cleavage, 20 min; Potency, µM (highest dose often 57.5 µM), inactives show at the top dose activity change, negative = active; 340,000 compounds, 1.9% hits; active means well fitted falling curve with a large enough effect; inconclusive means small, poorly fitted or top-dose-only effect; inactive means no such curve, though single readings can be large or run the other way; further: potency means the concentration at half of the fitted maximal effect; the source files actives as falling curves though it sought activators and does not explain the sign; nearly all actives have a fitted effect of over 65% in size
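Buffer: 100 mM Tris/HCl pH8, 100 mM KCl, 0.05% low protease BSA, 2.5% glycerol, 0.01% Tween-20. ClpP 10 microg/mL final; 20 min RT; delta FRET normalized to ADEP and DMSO controls.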
Starred values were filed as active, the others as inactive; u = inconclusive; x = not tested or not shown; ! = a repeat was not active. Unless noted, the call rests on the fitted dose curve; in most records, active means well fitted curve in the direction sought with a large enough effect; inconclusive means small, poorly fitted or top-dose-only effect, or another doubt; inactive means no such curve, though single readings can be large; an effect the other way counts as inactive or inconclusive.

SMILES	Mito fusion yeast	p53 reactivation	uPA surface inh	B2AR arrestin	Giardia killer	ClpP mod
C/C(=N/NC(=O)c1cccs1)c1c(C)[nH]n(-c2nc3ccccc3s2)c1=O	-19%	u	1.6µM*	0%	u	u
Cc1ccc2cc3c(N)c(C(=O)Nc4c(C)[nH]c(=O)[nH]c4=O)sc3nc2c1	-1%	4%	1%	0%	5	16µM*
CCOC(=O)CNC(=O)N1CCc2cc(S(=O)(=O)N3CCC(C)CC3)ccc21	x	x	x	x	x	-4%
Cc1ccc(-n2c(=O)c3c4c(sc3n(CC(=O)c3ccc(Cl)cc3)c2=O)CCC4)cc1C	x	x	x	x	x	0%
CN1CCN(c2ccc(CNC(=O)C3Cc4c(-c5ccc(Cl)cc5)ccnc4O3)cc2)CC1 (configuration not stated)	x	x	x	x	x	1%
Cc1ccc(NC(=O)Cn2c(=O)n(Cc3ccco3)c(=O)c3oc4ccccc4c32)cc1C	x	x	x	x	x	-1%
Cc1ccc(C(=O)OCC(=O)c2ccccc2)cc1	-3%	u	3%	-1%	-12	14µM*
CCOc1cc(C2c3c(oc4ccccc4c3=O)C(=O)N2Cc2ccc3c(c2)OCO3)ccc1O (configuration not stated)	x	x	x	x	x	0%
CC1(C)CC(=O)c2cc(OCC(=O)NCCN3CCOCC3)ccc2O1	-2%	3%	2%	0%	12	u
FC(F)(F)c1nnc2c(Sc3ccc(Cl)cc3)nc3ccccc3n12	1%	2%	-7%	3%	-6	-4%
Fc1ccc(-c2ccnc3nc(N4CCOCC4)nn23)cc1	4%	-1%	4%	0%	-9	u
Cc1nc2cc(-c3ccccc3)nn2c(C)c1CCC(=O)NCc1cccc(Cl)c1	x	x	x	x	x	4%
COc1ccc(CNc2nc3nc(C)cc(C)n3n2)cc1	-6%	6%	x	0%	-3	u
CC1=NN(C(N)=S)C(=O)C1N=Nc1ccccc1 (configuration not stated)	-8%	2%	8%	1.4µM*	-16	0%
COc1ccc(NC(=O)CN(C)C(=O)/C=C/c2ccc(S(=O)(=O)N3CCCCCC3)cc2)cc1	4%	-7%	-4%	0%	-2	-12%
O=C(CCS(=O)(=O)c1nc(-c2cccs2)cc(C(F)(F)F)n1)Nc1ccc(F)c(Cl)c1	x	x	x	x	x	22µM*
Cc1ccc(NC(=O)CSc2nc3c(oc4ccccc43)c(=O)n2Cc2ccco2)cc1F	x	x	x	x	x	0%
COc1ccccc1NC(=O)N(Cc1cc2cc(OC)c(OC)cc2[nH]c1=O)CC1CCCO1 (configuration not stated)	2%	-10%	-11%	-1%	-1	-27%
N#Cc1nc(-c2ccc(COc3ccccc3)o2)oc1NCc1ccccc1	x	x	x	x	x	20µM*
COc1ccc2[nH]c(=O)c(CN(Cc3nnnn3Cc3ccccc3)CC3CCCO3)cc2c1 (configuration not stated)	5%	-6%	-5%	0%	-8	28µM*
O=C(O)c1cc2c(o1)CCC/C2=N\O	-1%	-2%	-1%	0%	-13	-3%
N#CC1=C(N)SC(N)=C(C#N)C1CCc1ccccc1	-2%	-17%	-2%	0%	-6	32µM*
Cc1ccc(S(=O)(=O)N(C)CCN(C)c2nc(-c3cccs3)nc3ccccc23)cc1	x	x	x	x	10	32µM*
Cc1cc(NC(=O)c2cc(-c3ccc(C)c(C)c3)nc3ccccc23)no1	1%	13%	0%	-1%	7	13µM*
Cc1cccc(Nc2nc(NCc3ccco3)c3ccccc3n2)c1	9%	-9%	-13%	-2%	-9	20µM*
SMILES	Mito fusion yeast	p53 reactivation	uPA surface inh	B2AR arrestin	Giardia killer	ClpP mod
COC(=O)Cn1c(=O)c2c(nc3n2CCCN3Cc2ccccc2)n(C)c1=O	6.3µM*	-3%	2%	0%	-3	x
O=C(Nc1ncc([N+](=O)[O-])s1)c1ccco1	-11%	-1%	4%	-1%	-90*	0%
COc1cccc(NC(=O)N2CCN(c3cccc(C)c3)C(C)C2)c1 (configuration not stated)	5%	5%	0%	0%	6	0%
COc1ccc(C2CC(c3ccc(Br)cc3)=NN2C(=O)c2cccnc2)cc1 (configuration not stated)	18µM*	-18%	-3%	0%	-18	0%
O=C(O)CSc1nc(-c2ccccc2)nc2c1oc1ccccc12	3%	1%	-4%	-1%	-4	-2%
CCc1ccc(N2C(=O)c3ccc4c5c(ccc(c35)C2=O)CC4)cc1	0%	0%	1%	0%	0	25µM*
CCN(CC)c1cc2c(cc1F)c(=O)c(S(=O)(=O)c1ccccc1)cn2Cc1ccccc1	x	x	x	x	x	22µM*
CCCOc1ncnc2c1[nH]c1ccc(OC)cc12	-5%	8%	4.5µM*	0%	-20	u
O=c1oc2ccc3ccccc3c2cc1-c1nnc(-c2ccccc2)o1	3%	7%	-14%	5%	9	14µM*
O=C(c1ccc(Cl)cc1)C1CCCN(Cc2cccn2-c2cccnc2)C1 (configuration not stated)	-2%	4%	-8%	0%	9	x
Cc1ccc(O)c(N=Nc2nccs2)c1	1%	u	2.2µM*	0%	u	-1%
CCOc1ccc(S(=O)(=O)Nc2ccccn2)c2ccccc12	1%	-3%	-2%	0%	19	35µM*
Cc1cc(=O)oc2cc(OCC(=O)OCC(=O)Nc3ccccc3F)ccc12	-1%	-1%	-5%	0%	1	x
O=C(CSc1n[nH]c(=O)n1Cc1ccco1)c1ccc2c(c1)OCCO2	3%	14%	14%	0%	-2	-1%
COc1ccc(-c2cc(C(=O)NCCc3ccc(OC)c(OC)c3)c3ccccc3n2)cc1	x	x	x	x	x	4%
COc1ccc(-n2c(SCC(=O)Nc3ccccc3OC)nc(O)cc2=O)cc1	-1%	-2%	0%	1%	-13	35µM*
CCN(CC)CCNc1ncnc2c1[nH]c1ccc(OC)cc12	-1%	15%	x	1%	x	x
COC(=O)c1ccccc1NC(=O)C1=CC(c2ccc(C)cc2)=NS(=O)(=O)N1C	x	x	x	x	x	-3%
COc1ccccc1C(=O)O/N=C1/CCCc2c1ccc(OC)c2[N+](=O)[O-]	1%	-2%	-7%	0%	6	-2%
O=C(CNC(=O)c1ccccc1F)OCC(=O)N1CCCCC1	-2%	11%	2%	0%	2	25µM*
O=C(NCCc1cccs1)c1ccc(Cl)cc1	-9%	16%	-17%	0%	-29	0%
